According to the supplement of paper PMC6555819:

Tests used:
Assay in all cases: PBM binding z-score (relative to random genomic background probes); higher = stronger binding; sequences stand for … in GC…GCGATTGACAGCGTAGAATGAAGG
[1] = system: FXR:RXRa (NR concentration 270 nM, RXRa partner concentration 90 nM)
Outline: (§1)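 Binding z-scores were set against random background probes. The data came from custom Agilent 4×180K protein-binding microarrays carrying double-stranded probes with 34-nt variable regions, incubated 1 h with ligand-free nuclear receptor dimers. Partner-specific antibodies detected binding, and scanned fluorescence was regression-normalized.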

[2] = system: LXRa:RXRa (NR concentration 270 nM, RXRa partner concentration 90 nM)
Outline: as §1

[3] = system: LXRa homodimer (NR concentration 270 nM)
Outline: as §1

[4] = system: LXRb:RXRa (NR concentration 270 nM, RXRa partner concentration 90 nM)
Outline: as §1

[5] = system: LXRb homodimer (NR concentration 270 nM)
Outline: as §1

[6] = system: PPARa:RXRa (NR concentration 270 nM, RXRa partner concentration 90 nM)
Outline: as §1

[7] = system: PPARg:RXRa (NR concentration 180 nM, RXRa partner concentration 90 nM)
Outline: as §1

[8] = system: PPARg:RXRa 270nM:90nM, anti-RXR (NR concentration 270 nM, RXRa partner concentration 90 nM)
Outline: as §1

[9] = system: PPARg:RXRa 30nM:10nM, anti-RXR (NR concentration 30 nM, RXRa partner concentration 10 nM)
Outline: as §1

[10] = system: PPARg:RXRa 90nM:30nM, anti-RXR (NR concentration 90 nM, RXRa partner concentration 30 nM)
Outline: as §1

[11] = system: PPARg:RXRa DBDmut IVT, anti-RXR (DBD mutation: RXRa K156A/R161A, NR concentration 270 nM, RXRa partner concentration 90 nM)
Outline: as §1

[12] = system: PPARg:RXRa IVT, anti-PPARg (NR concentration 270 nM, RXRa partner concentration 90 nM)
Outline: as §1

[13] = system: PPARg DBDmut:RXRa IVT, anti-PPARg (DBD mutation: PPARg1 K132A/R137A, NR concentration 270 nM, RXRa partner concentration 90 nM)
Outline: as §1

[14] = system: PPARg DBDmut IVT, anti-PPARg (DBD mutation: PPARg1 K132A/R137A, NR concentration 270 nM)
Outline: as §1

[15] = system: PPARg homodimer (NR concentration 180 nM)
Outline: as §1

[16] = system: PXR:RXRa (NR concentration 270 nM, RXRa partner concentration 90 nM)
Outline: as §1

[17] = system: PXR homodimer (NR concentration 270 nM)
Outline: as §1

[18] = system: RARa:RXR (NR concentration 270 nM, RXRa partner concentration 90 nM)
Outline: as §1

[19] = system: RARa homodimer (NR concentration 270 nM)
Outline: as §1

[20] = system: RARb:RXRa (NR concentration 270 nM, RXRa partner concentration 90 nM)
Outline: as §1

Sequence	PBM binding z-score [1]	PBM binding z-score [2]	PBM binding z-score [3]	PBM binding z-score [4]	PBM binding z-score [5]	PBM binding z-score [6]	PBM binding z-score [7]	PBM binding z-score [8]	PBM binding z-score [9]	PBM binding z-score [10]	PBM binding z-score [11]	PBM binding z-score [12]	PBM binding z-score [13]	PBM binding z-score [14]	PBM binding z-score [15]	PBM binding z-score [16]	PBM binding z-score [17]	PBM binding z-score [18]	PBM binding z-score [19]	PBM binding z-score [20]
CGTCCAAGGTCAATGCTAGGTCAGGGAAAGCATT	6.82	5.42	2.86	4.1	0.919	5.17	4.49	4.52	1.47	3.37	2.8	4.06	-0.00201	-0.912	3.8	4.55	0.675	5.55	0.824	5.31
CTTCAAAGTTCAAGGTAACGTAACAGAAAGCAGC	5.99	5.87	3.59	3.5	1.19	4.48	2.86	3.83	1.15	2.43	0.401	1.36	0.994	1	2.93	4.18	2.67	3.32	1.72	5.1
ATCGAAAGGTCGAAGGTGAGAATACCCACCCGAA	4.1	3.81	0.0457	2.94	0.451	4.73	4.6	4.93	2.85	4.31	0.14	2.32	0.346	0.631	1.03	3.1	0.0633	4.65	0.941	3.83
AGTCAAAGATCAGGACGAGGTAACGTAAAGCACG	0.107	-0.519	-0.426	-0.362	-0.522	0.273	1.18	0.619	0.0734	0.677	-0.64	0.122	0.0525	0.169	-0.153	-0.236	-0.419	0.336	0.445	0.247
TCTAGCAGGCCAGAGTGTCACTCAAGAGGTACGG	-0.276	-0.311	-1.03	-0.712	-1.41	0.336	0.89	1.81	1.93	1.97	0.735	0.187	-0.515	-1.96	-0.804	-0.229	-0.833	0.142	-1.77	0.361
GGAACGAGTGCAAGTTGATAGCAGAGTTTGATGG	-0.219	-0.282	-0.428	-0.496	-0.508	-0.279	0.107	-0.41	-0.349	-0.508	-0.142	-0.639	0.145	-0.69	-0.875	0.885	1.16	-0.297	-1.23	0.365
CCTTACGGGTCACTCCTGGTTATAGCATCGGAGT	4.24	5.52	-0.0362	3.01	0.134	4.2	2.76	3.54	0.987	2.25	2.58	3.35	0.273	-0.731	1.77	2.67	0.0261	3.18	0.288	3.55
GCATATAGCTAATACAAGGTGAAAGTCCGATTGT	-0.158	-0.177	0.202	-0.0693	-0.0357	0.477	0.487	0.425	-0.0371	0.33	0.11	0.315	0.87	-0.0254	0.259	0.262	0.241	0.651	0.533	0.107
ATATGTAGGTTAAGGGTCATTCACGTTGGTTCGC	5.72	4.91	2.96	4.5	1.26	6.49	11.8	9.66	9.95	11.2	7.26	8.08	3.39	2.65	4.43	4.79	0.957	5.91	1.47	3.54
TTACCAAGGTGAGCGGAGGTCGTTGATCCAACTC	1.38	1.36	-0.4	0.829	-1.16	1.81	0.414	1.19	0.0694	0.605	1.19	2.32	-0.403	-0.114	-0.196	4.22	0.00572	1.51	-1.17	1.92
CTCGAAAGGTCGGTTGAGGTGAGTTTACGGATAA	2.83	1.88	0.32	1.63	-0.184	2.69	-9.87e-05	1.12	0.0415	0.508	1.08	0.924	-0.565	-0.36	0.854	3.83	0.588	2.16	-0.143	3.09
CCGAGTAGGTTATGGGCCATTCAGGCAACGGTGA	-0.39	0.176	-0.0661	-0.0151	-0.497	1.58	2.14	3.47	1.22	3.06	3.19	2.58	-0.937	-0.608	1.06	-0.326	-0.187	-0.0932	-0.148	0.816
TCATATAGGTAAATGCTAGGTGAAAGTTCGATCT	1.23	1.18	0.931	1.27	-0.0844	2.74	3.2	4.57	4.77	4.78	3.99	3.4	1.55	1.1	1.29	1.17	0.91	1.61	1.71	0.871
ATATGTAGATTAGCTGGGGTCATTCAGACTAGGC	3.43	3.51	1.55	4.27	1.51	4.33	1.45	2.53	0.88	1.9	1.08	1.54	1.36	1.4	1.47	5.46	2.56	5.47	1.07	2.59
